Pol beta inh: blocks human DNA polymerase beta activity; Pol beta primer extension/strand displacement, fluorescence kinetic; actives 1.3% (n = 340,000); AID 485314; Potency, µM (series often up to 114 µM), hits mostly inhibitors
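Human Pol beta at 10 nM; strand-displacement substrate 50 nM final. Compound exposure 15 min at room temperature before start, reaction 10 min at room temperature.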
FEN1 inhibitor: human FEN1 inhibition | Potency, µM (series often up to 114 µM), hits mostly inhibitors | Recombinant FEN1 flap cleavage, fluorescence, 15 min | P39748 | actives 0.35% (n = 390,000); also: nearly all actives have a fitted effect of over 65% in size
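Read-out was taken twice, immediately and after 15 min, following addition of 50 nM substrate to 10 nM FEN1 that had sat with test compound for 15 min at room temperature. Curves came from a four-parameter Hill model.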
Pol kappa inh: blocks human DNA polymerase kappa activity; Q9UBT6; purified Pol kappa, fluorescent DNA synthesis assay, 10 min; Potency, µM (titrated, usually from 107 µM), usual class: inhibitors; actives 0.53% (n = 400,000)
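Activity was followed as the change in fluorescence between reads at 0 and 10 min after starting the reaction with 50 nM substrate. Beforehand, 10 nM polymerase had been preincubated with compound for 15 min at room temperature.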
Pol eta inh: blocks human DNA polymerase eta activity; actives 1.2% (n = 390,000); Potency, µM (series often up to 114 µM), most hits filed as inhibitors; recombinant Pol eta, fluorescent DNA replication assay; AID 588591; Q9Y253
Target sequence (Q9Y253 whole entry, looked up): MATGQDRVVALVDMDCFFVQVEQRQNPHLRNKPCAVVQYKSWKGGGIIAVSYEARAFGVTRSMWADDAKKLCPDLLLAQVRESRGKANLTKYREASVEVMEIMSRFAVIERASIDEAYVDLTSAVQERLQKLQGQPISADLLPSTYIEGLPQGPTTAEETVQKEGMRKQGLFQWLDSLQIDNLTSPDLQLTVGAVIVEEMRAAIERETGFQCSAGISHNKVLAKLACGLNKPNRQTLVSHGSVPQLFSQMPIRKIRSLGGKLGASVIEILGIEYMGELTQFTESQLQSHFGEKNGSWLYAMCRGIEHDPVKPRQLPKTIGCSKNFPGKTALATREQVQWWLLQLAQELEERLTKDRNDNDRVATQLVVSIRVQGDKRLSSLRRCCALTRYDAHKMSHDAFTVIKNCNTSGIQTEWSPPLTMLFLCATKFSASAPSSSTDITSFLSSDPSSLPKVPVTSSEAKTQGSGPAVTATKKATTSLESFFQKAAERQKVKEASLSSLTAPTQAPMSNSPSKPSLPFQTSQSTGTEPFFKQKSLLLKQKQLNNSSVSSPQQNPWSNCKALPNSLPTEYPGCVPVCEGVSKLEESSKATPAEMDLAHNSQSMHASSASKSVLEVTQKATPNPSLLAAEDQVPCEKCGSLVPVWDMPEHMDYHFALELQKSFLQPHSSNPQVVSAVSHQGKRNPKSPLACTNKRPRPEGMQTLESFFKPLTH
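Pol eta (10 nM) was preincubated with compounds for 15 min at room temperature, after which fluorescent replication substrate (50 nM final) was added to start the reaction. Fluorescence was read kinetically at 0 and 10 min.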
POLI inh: inhibitors of human DNA polymerase iota | Potency, µM (doses to about 115 µM), most hits filed as inhibitors | actives 1% (n = 390,000) | Pol iota fluorescent replication assay, 10 min | Q9UNA4 | AID 588590
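Pol iota at 10 nM preincubated 15 min with compounds at room temperature; reaction started with fluorescent substrate, 50 nM final. Fluorescence read kinetically at 0 and 10 min; buffer-only wells as negative control.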
PGK inhibitor: T. brucei PGK inhibition; P07378; PGK/GAPDH coupled, Kinase-Glo luminescence, 60 min; Potency, µM (doses to about 57.5 µM), hits mostly inhibitors; actives 0.043% (n = 380,000); AID 602233; also: nearly all actives have a fitted effect of over 60% in size
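Luminescent ATP detection (Kinase-Glo Plus) follows a 60-minute room-temperature incubation, with wells lacking PGK as controls. Buffer: 100 mM TEA (pH 7.6), 5 mM MgCl2, 0.01% Tween-20. Coupling enzyme GAPDH (100 nM final) supplies unstable 1,3-BPG in-well.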
Large screens that a line does not name were inactive; ! = not confirmed by another sample. Most compounds without a hit are left out; they make up all but 2.4% or so of the library. Calls follow the shape of the dose curve; as a rule, active = well fitted curve in the direction sought with a large enough effect; inconclusive = small, poorly fitted or top-dose-only effect, or another doubt; inactive = no such curve, though single readings can be large; an effect the other way counts as inactive or inconclusive.

Cc1c(NC(=O)c2ccc3c(c2)C(=O)N(Cc2ccco2)C3=O)cccc1C(=O)O	Pol beta inh inconclusive, Pol kappa inh inconclusive, Pol eta inh 31.6µM, POLI inh inconclusive
CC(C)(C)N/N=C/c1cc(Cl)cc([N+](=O)[O-])c1O	Pol beta inh 35.5µM, Pol eta inh inconclusive
CC1(C)C(=O)Nc2ccccc2N1C(=O)COC(=O)c1cc(S(=O)(=O)N2CCOCC2)ccc1F	Pol beta inh 40µM, Pol kappa inh inconclusive, Pol eta inh inconclusive, POLI inh 40µM
Cc1nc2ccn(Cc3cccs3)c(=O)c2cc1C(=O)NCc1ccc(Br)cc1	POLI inh inconclusive
CC(=O)c1ccc(NC(=O)CSc2nnc(-c3ccco3)c(-c3ccco3)n2)cc1	Pol beta inh 20µM, FEN1 inhibitor 32µM, Pol kappa inh 14µM, Pol eta inh 22µM, POLI inh inconclusive
O=C(NC(=S)Nc1ccc(Cl)c(C(=O)O)c1)c1cccc(COc2ccccc2)c1	Pol beta inh 40µM, Pol eta inh 79µM
O=C(NCc1ccco1)c1cc2c(s1)CSC2	Pol beta inh 14µM, FEN1 inhibitor 50µM, Pol kappa inh 11µM, Pol eta inh 20µM, POLI inh inconclusive, PGK inhibitor inconclusive
Cc1ccc(CNC(=O)c2cc3c(s2)-c2c(C)cccc2OC3)cc1	Pol beta inh 14µM, POLI inh inconclusive
CC(C)COc1ccc(C(=O)Nc2onc3c2CCCC3)cc1	none
O=C(Cc1cc(=O)[nH][nH]1)N/N=C/C(Cl)=C/c1ccccc1	Pol beta inh 50µM, Pol eta inh inconclusive, POLI inh 3.2µM!
COc1cc2c(=O)c(C(=O)c3ccc(C)c(C)c3)cn(Cc3ccccc3F)c2cc1OC	none
Cc1c(C(=O)N(Cc2ccco2)Cc2ccccc2Cl)oc2ccc(F)cc12	none
NS(=O)(=O)c1cccc2c1c([N+](=O)[O-])cc1[nH]c(=O)c(=O)[nH]c12	Pol kappa inh 21µM (no result: Pol beta inh, FEN1 inhibitor, Pol eta inh, POLI inh, PGK inhibitor)
O=c1c2ccccc2oc2cc(O)c(C3COCC(CO)C(O)C(O)C3O)c(O)c12 (configuration not stated)	Pol kappa inh 2.5µM (no result: Pol beta inh, FEN1 inhibitor, Pol eta inh, POLI inh, PGK inhibitor)
Oc1ccc(/C=N/N(Cc2ccccc2)c2ccccc2)c(O)c1O	Pol beta inh 6.3µM
CCc1ccc(CNC(=O)CCn2c(=O)c3cccn3c3ccc(F)cc32)cc1	none
Cc1c(C#N)c(NC(=O)COC(=O)c2cc(Cl)c3c(c2)OCCCO3)n(Cc2ccco2)c1C	none (no result: Pol beta inh, Pol eta inh, PGK inhibitor)
COc1ccc(Br)cc1C1NC(c2ccc3c(c2)OCO3)=CC(c2cc(Cl)ccc2O)N1 (configuration not stated)	FEN1 inhibitor inconclusive, POLI inh inconclusive (no result: Pol beta inh, Pol eta inh, PGK inhibitor)
Cc1ccc(NC(=O)c2cc3c([nH]c2=O)CC(c2ccccc2)CC3=O)cc1 (configuration not stated)	none (no result: Pol beta inh, Pol eta inh, PGK inhibitor)
CCOC(=O)c1cc(C)n(CC2CCC(C(=O)Nc3cccc(C(C)=O)c3)CC2)c1C (configuration not stated)	none
COCCCNC(=O)Cn1c(=O)n(Cc2ccc(C(=O)NCc3ccc(C)cc3)cc2)c(=O)c2ccccc21	Pol beta inh inconclusive, FEN1 inhibitor inconclusive, Pol eta inh inconclusive, POLI inh 89µM
Cc1nc2oc3c(NCC4CCCO4)ncnc3c2c2c1COC(C)(C)C2 (configuration not stated)	none
O=C(O)c1cc(N/N=C/c2ccc(-c3ccccc3)cc2)ccc1Cl	Pol beta inh 89µM, Pol eta inh inconclusive (no result: PGK inhibitor)
O=C(N/N=C/c1ccccc1Cl)c1[nH]c2ccc(Br)cc2c1-c1ccccc1	Pol beta inh inconclusive, FEN1 inhibitor inconclusive, Pol kappa inh inconclusive, Pol eta inh 50.1µM, POLI inh 79.4µM
Cc1ccc(S(=O)(=O)N/N=C\c2cc3c(cc2Br)OCO3)cc1	none
CCOC(=O)c1cc2c(=O)n3ccccc3nc2n(Cc2ccco2)c1=NC(=O)c1ccccc1OCC	POLI inh inconclusive
Cc1nc2ccc([N+](=O)[O-])cc2c(=O)n1Cc1ccc([N+](=O)[O-])cc1	none
COc1cc2c(cc1OC)-c1c(oc3cc(O)cc(O)c3c1=O)CO2	Pol kappa inh 32µM (no result: Pol beta inh, FEN1 inhibitor, Pol eta inh, POLI inh, PGK inhibitor)
O=C(Nc1nnc(-c2ccc(F)cc2)s1)c1ccco1	none
Cc1ccc(N2NC(=O)/C(=C\c3cc4c(cc3[N+](=O)[O-])OCO4)C2=O)cc1C	Pol beta inh 20µM, Pol eta inh inconclusive, POLI inh inconclusive
COc1ccc2c(c1)oc(=O)c1ccccc12	none
CCO/C(=C/c1sc2ccc(OC)cc2[n+]1CCCS(=O)(=O)[O-])CC	none
CCC(Sc1ncc(S(=O)(=O)c2ccc(C)cc2)c(=O)[nH]1)C(=O)Nc1cc(C)ccc1C (configuration not stated)	Pol beta inh 25µM, POLI inh inconclusive
Cc1cc(C)cc(C(=O)C[n+]2cccc(Br)c2)c1	none (no result: Pol beta inh, Pol eta inh, PGK inhibitor)
Nc1c(C(=O)Nc2ccccc2Br)sc2nc(-c3cccs3)ccc12	POLI inh inconclusive
Cc1ccc(C(=O)Nc2ccc(S(=O)(=O)NC3=NCCCCC3)cc2)c(C)c1	none (no result: Pol beta inh)
O=C(c1cc(-c2ccc(Br)cc2)nc2ccccc12)N1CCC1	none (no result: Pol beta inh)
CC1C(=O)Nc2ccc(S(=O)(=O)N3CCN(c4cccc(C(F)(F)F)c4)CC3)cc2NC1=O (configuration not stated)	Pol beta inh inconclusive, POLI inh 35µM
CC/C(C)=N/Nc1nc2c(c(=O)[nH]c(=O)n2C)n1Cc1ccccc1	Pol beta inh inconclusive, Pol eta inh inconclusive, POLI inh 16µM, PGK inhibitor inconclusive
CCOc1ccccc1C(=O)Nc1ccc(S(=O)(=O)Nc2onc(C)c2C)cc1	none
CCOC(=O)c1cc2c(=O)n3ccccc3nc2n(Cc2ccco2)c1=NC(=O)c1ccccc1Br	Pol beta inh inconclusive, FEN1 inhibitor inconclusive, Pol kappa inh 89.1µM, Pol eta inh inconclusive, POLI inh 14.1µM
COCCN1Cc2cccc(C(=O)Nc3ccc(C)c(C)c3)c2C1=O	none
Cc1ccc(S(=O)(=O)NC(=O)c2ccc(-c3ccc(-c4ccccc4)cc3)o2)c(C)c1	Pol beta inh 56µM (no result: FEN1 inhibitor, Pol kappa inh, Pol eta inh, POLI inh, PGK inhibitor)
COc1cccc(NS(=O)(=O)c2ccc3[nH]cc(C(=O)NC(C)c4ccccc4)c(=O)c3c2)c1 (configuration not stated)	Pol beta inh 40µM, Pol kappa inh inconclusive, Pol eta inh inconclusive, POLI inh 89µM
CCc1ccc2nc(NC(=O)c3ccc4c(=O)[nH]c(CN5CCOCC5)nc4c3)sc2c1	Pol beta inh 79µM, Pol eta inh 50µM, POLI inh inconclusive
Cc1cccc(OCC(=O)Nc2ccc(O)c(-c3nc4ccccc4o3)c2)c1	POLI inh inconclusive (no result: Pol beta inh, Pol eta inh, PGK inhibitor)
CSc1nc(SCCO)c2sc3nc(-c4ccco4)c4c(c3c2n1)CC(C)(C)OC4	Pol beta inh 1.6µM, Pol eta inh 79µM, POLI inh 22µM
